Data published in PubChem BioAssay (NCI).
“And” between values parts separate entries of the source, which are not always exact repeats. Equal values may be shown once. The panel holds about 79,000 compounds, 15% with a hit somewhere; the sample as a whole holds those more often. The source made the active and inactive calls. Rule as the data show it: active = growth inhibition above about 70%; inactive = the rest.

How the values were obtained:
[1] = NCI Yeast Anticancer Drug Screen. Data for the rad50 strain (AID 155);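 also: 0% = growth of vehicle-only cultures of the same strain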; details: S. cerevisiae rad50 strain growth inhibition, hits give high values
Procedure, shortened: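 Inhibition values express reduced yeast growth in compound-treated cultures relative to vehicle-treated controls.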

[2] = NCI Yeast Anticancer Drug Screen. Data for the mec2-1 strain (AID 157); details: S. cerevisiae mec2-1 strain, hits give high values
Procedure, shortened: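 Mutant yeast (mec2-1) grown with compound; growth inhibition relative to vehicle control reported.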

[3] = NCI Yeast Anticancer Drug Screen. Data for the sgs1 mgt1 strain (AID 161);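 also: 0% = growth of cultures given vehicle only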; details: S. cerevisiae sgs1 mgt1 strain, hits give high values
Procedure, shortened: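 This yeast growth screen uses a strain with defined DNA-repair lesions; compound-treated growth is compared with vehicle-treated growth.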

[4] = NCI Yeast Anticancer Drug Screen. Data for the cln2 rad14 strain (AID 165);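 also: 0% = growth equal to vehicle treated cultures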; details: S. cerevisiae cln2 rad14 strain, hits give high values
Procedure, shortened: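 Readout is yeast growth inhibition versus vehicle-treated controls, using a strain with cln2 and rad14 alterations exposed to compound.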

[5] = NCI Yeast Anticancer Drug Screen. Data for the bub3 strain (AID 167); details: S. cerevisiae bub3 mutant strain, hits give high values
Procedure, shortened: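 Steps: expose the mutant yeast strain to compound; grow alongside vehicle-treated cultures; measure growth; express inhibition against the vehicle cultures.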

[6] = NCI Yeast Anticancer Drug Screen. Data for the mlh1 rad18 strain (AID 175); details: S. cerevisiae mlh1 rad18 strain growth inhibition, hits give high values
Procedure, shortened: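 Genetically defined yeast (DNA repair-deficient) exposed to compounds; growth inhibition determined relative to vehicle.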

[7] = at 5.0 µM (retest, dose inferred, filed as 0.5)
[8] = at 50.0 µM (retest, dose inferred, filed as 5.0)

Measured: growth inhibition

O=C1NC(=O)/C(=C/c2ccc(S(=O)(=O)N/N=C\C(O)C(O)C(O)C(O)CO)cc2)N1 (stereo not drawn)
inactive: [1]; at 50.0 µM 3.55% and -20.8% and 1.5% | [2]; at 50.0 µM -3.7% and 38.8% and 12.5% | [3]; at 50.0 µM -19.6% and 19.2% and -13.3% | [4]; at 50.0 µM 2.3% and 4.95% and 8.9% | [5]; at 50.0 µM -17.4% and -6.2% and 3.65% | [6]; at 50.0 µM 15.4% and 28.7% and 13.4%

N#C/C(=C\NC(=S)Nc1cc(Cl)ccc1Cl)c1nc2ccccc2s1
inactive: [1]; [7] 21% | [1]; [8] 25% | [1]; at 50.0 µM 34.2% | [2]; [7] 7% | [2]; [8] 21% | [2]; at 50.0 µM 15.1% | [4]; [7] 20% | [4]; [8] 29% | [4]; at 50.0 µM 39.6% | [5]; [7] 7% | [5]; [8] 19% | [5]; at 50.0 µM 37.4% | [6]; [7] 21% | [6]; [8] 12% | [6]; at 50.0 µM 27.1%

CCCCC#CCOC(=O)c1cc([N+](=O)[O-])cc([N+](=O)[O-])c1
inactive: [4]; [7] 67%
active: [1]; [7] 97% | [1]; [8] 99% | [1]; at 50.0 µM 99.2% | [3]; [7] 99% | [3]; [8] 99% | [3]; at 50.0 µM 99.8% | [4]; [8] 99% | [4]; at 50.0 µM 99.3% | [5]; [7] 96% | [5]; [8] 100% | [5]; at 50.0 µM 99.3% | [6]; [7] 98% | [6]; [8] 99% | [6]; at 50.0 µM 98.8%

CN(C)[C@@H]1C(=O)C(C(=O)NCNc2nc3n[nH]nc3c(=O)[nH]2)=C(O)[C@@]2(O)C(=O)C3=C(O)c4c(O)cccc4[C@@](C)(O)[C@H]3C[C@@H]12
inactive: [1]; [7] -1% | [1]; [8] 9% | [1]; at 50.0 µM -5.65% | [3]; [7] -7% | [3]; [8] 3% | [3]; at 50.0 µM -7% | [4]; [7] 1% | [4]; [8] -8% | [4]; at 50.0 µM 11.6% | [5]; [7] 7% | [5]; [8] 14% | [5]; at 50.0 µM -10.6% | [6]; [7] 1% | [6]; [8] 4% | [6]; at 50.0 µM -4.9%

CCC(c1ccc(Cl)cc1)C(C#N)c1ccc(Cl)cc1 (stereo not drawn)
active: [6]; at 50.0 µM 76.4%
inactive: [2]; [7] -1% | [2]; [8] 33% | [2]; at 50.0 µM 61.5% | [3]; [7] -3% | [3]; [8] 46% | [3]; at 50.0 µM 68.1% | [4]; [7] -8% | [4]; [8] 12% | [4]; at 50.0 µM 11.4% | [5]; [7] 6% | [5]; [8] 44% | [5]; at 50.0 µM 41.8% | [6]; [7] 2% | [6]; [8] 52%

COc1ccc(-c2c(C#N)c(S)n(NS(=O)(=O)c3ccc(C)cc3)c(=O)c2C#N)cc1
inactive: [1]; [7] 40% | [1]; at 50.0 µM 28.8% | [3]; [7] 34% | [3]; at 50.0 µM 61% | [4]; [7] 48% | [4]; [8] 64% | [4]; at 50.0 µM 20% | [5]; [7] 58% | [5]; at 50.0 µM 43.8% | [6]; [7] 27% | [6]; [8] 69%
active: [1]; [8] 89% | [3]; [8] 97% | [5]; [8] 95% | [6]; at 50.0 µM 71.5%

CC(C)(C)OC(=O)N(CCCCNCc1ccc2ccccc2c1)CCCNCc1ccc2ccccc2c1
active: [1]; [8] 99% | [1]; at 50.0 µM 91% | [3]; [8] 99% | [3]; at 50.0 µM 76.5% | [4]; [8] 98% | [4]; at 50.0 µM 89% | [5]; [8] 97% | [5]; at 50.0 µM 90.5% | [6]; [8] 99% | [6]; at 50.0 µM 91%
inactive: [1]; [7] 17% | [3]; [7] -7% | [4]; [7] 3% | [5]; [7] 18% | [6]; [7] 26%

CCOC(=O)CCC(N)C(=O)OCC (stereo not drawn)
inactive: [1]; at 50.0 µM 20.8% and 1.45% and -26.1% | [2]; at 50.0 µM -4.05% and -5.05% and -0.15% | [3]; at 50.0 µM 8.4% and -2% and -19.9% | [4]; at 50.0 µM 5.9% and -29.1% and -40.6% | [5]; at 50.0 µM 1.45% and 7.05% and -8.7% | [6]; at 50.0 µM 10.9% and 23.9% and -16.1%

CCN(CC)C(=O)N1CCN(c2cccc(Cl)c2)CC1
active: [1]; at 50.0 µM 74% | [2]; [8] 84% | [2]; at 50.0 µM 91.2% | [4]; at 50.0 µM 93% | [5]; [8] 73% | [5]; at 50.0 µM 85.7% | [6]; [8] 76% | [6]; at 50.0 µM 90.6%
inactive: [1]; [7] 4% | [1]; [8] 58% | [2]; [7] 0% | [4]; [7] 1% | [4]; [8] 50% | [5]; [7] 4% | [6]; [7] 2%

O=C(O)c1cc2ccc(Cl)cc2c2c1C(=O)c1cc(Cl)ccc1-2
inactive: [2]; [7] 0% | [2]; [8] 33% | [2]; at 50.0 µM 57.5% | [3]; [7] -2% | [3]; [8] 35% | [4]; [7] -3% | [4]; [8] 39% | [5]; [7] -2% | [5]; [8] 33% | [6]; [7] -4% | [6]; [8] 46%
active: [3]; at 50.0 µM 82.5% | [4]; at 50.0 µM 77.3% | [5]; at 50.0 µM 82% | [6]; at 50.0 µM 84.5%

OCC(O)C(O)C(O)CO (stereo not drawn)
inactive: [1]; at 50.0 µM -5.35% and 10.4% and 7.75% | [2]; at 50.0 µM -8.1% and 4.3% and 14% | [3]; at 50.0 µM -16% and 7.05% and 14.4% | [4]; at 50.0 µM 4.25% and 2.85% and 13.9% | [5]; at 50.0 µM -45.7% and -5.45% and 0.05% | [6]; at 50.0 µM -8.35% and -4.45% and 10%

CC[N](CC)[Ge]([CH2]C)[CH2]C.CC[N](CC)[Ge]([CH2]C)[CH2]C
inactive: [2]; [7] 21% | [3]; [7] 56% | [3]; at 50.0 µM 56.4% | [4]; [7] 48% | [4]; at 50.0 µM 37.1% | [5]; [7] 59% | [6]; [7] 27%
active: [2]; [8] 98% | [2]; at 50.0 µM 76.9% | [3]; [8] 99% | [4]; [8] 98% | [5]; [8] 99% | [5]; at 50.0 µM 75% | [6]; [8] 97% | [6]; at 50.0 µM 77.7%

CCCC(C1=C(O)CC(C)CC1=O)C1=C(O)CC(C)CC1=O (stereo not drawn)
inactive: [1]; [7] -6% | [1]; [8] -2% | [1]; at 50.0 µM -8.7% | [3]; [7] -4% | [3]; [8] 8% | [3]; at 50.0 µM -5.6% | [4]; [7] -34% | [4]; [8] 23% | [4]; at 50.0 µM -24.4% | [5]; [7] -6% | [5]; [8] 19% | [5]; at 50.0 µM -7.2% | [6]; [7] 4% | [6]; [8] 28% | [6]; at 50.0 µM 0.45%
